# MPTP block: mitochondrial permeability transition pore inhibitors, primary screen, biochemical, isolated mouse mitochondria, absorbance; Ca2+ swelling absorbance, 30 min; inhibition, % at 10 µM; 1.4% of 360,000 active; AID 602449, 2012;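 active = inhibition of 50% or more, scaled per plate between neutral and stimulator controls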;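 note: 0% = DMSO wells given calcium and 100% = 1 mM EGTA wells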
# HSF1 activator: HSF-1 activators, primary screen, NIH3T3-HGL cells, MG132 stress, luminescence, single point; NIH3T3-HGL HSF-1 luciferase reporter, 8 h; 100% = twice DMSO control signal; activation, % at 9 µM; 1.7% of 300,000 active;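 active = mean replicate activation of at least 50% with a set share of replicates each reaching 50%; inconclusive = only one of those two conditions met; inactive = mean below 50% and too few replicates reaching it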;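 note: 0% = median of the neutral control wells and 100% = twice that signal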
# dFosB act-1: activators of delta FosB homodimer, primary screen, biochemical, fluorescence polarization, TAMRA-CDK5 oligo, single point | purified delta FosB; percent of positive-control signal above neutral wells | activation, % at 25 µM | 0.99% of 340,000 active | AID 493131, 2011;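 active = mean activation above about 17%, with every replicate also reaching it, limit read from the data, passing the limit was not always enough; inconclusive = only one of the two conditions met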
# Target sequence (P13346 whole entry, looked up): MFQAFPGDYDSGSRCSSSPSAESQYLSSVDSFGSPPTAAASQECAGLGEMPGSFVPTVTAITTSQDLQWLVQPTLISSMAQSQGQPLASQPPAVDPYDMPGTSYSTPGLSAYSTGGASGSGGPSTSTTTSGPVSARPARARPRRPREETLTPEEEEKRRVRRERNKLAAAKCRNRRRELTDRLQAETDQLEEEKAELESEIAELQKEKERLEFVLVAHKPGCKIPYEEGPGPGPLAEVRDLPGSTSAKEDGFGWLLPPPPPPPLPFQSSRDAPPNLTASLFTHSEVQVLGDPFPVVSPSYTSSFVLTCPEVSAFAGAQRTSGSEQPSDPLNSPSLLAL
# HSP90 inh: HSP90 inhibitors, primary screen, cell lysate, luminescence | Rabbit reticulocyte lysate, luciferase refolding luminescence, 3 h | inhibition, % at 5.6 µM | 0.91% of 290,000 active | Heat shock protein HSP 90 (rabbit reticulocyte lysate; luciferase refolding);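 active = inhibition above the screen-wide mean plus 3 SD, computed separately per campaign, cut at about 16% in these data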;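 note: 0% = DMSO wells and 100% = 60 µM geldanamycin wells; inhibitors lower the luminescence because luciferase stays unfolded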
# HSF1 inh: HSF1 inhibitors in luciferase reporter cells, primary screen, cell-based, NIH3T3, luminescence | NIH3T3-HGL HSE-luciferase, MG132-induced, luminescence 8 h; stronger effect = lower value | activity change, negative = inhibition, % at 7.5 µM (by protocol) | 0.77% of 300,000 active | AID 2098, 2009;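 active = more than half of replicate wells show activity change below -50%, luminescence cut by over half; inconclusive = some wells, but at most half, below -50%; inactive = no replicate well below -50%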;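 note: luciferase reports HSF-1 transcriptional activity via heat shock element; 0% = median of DMSO wells and -100% = zero luminescence signal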
# Platelet DG rel: inhibitors of platelet dense granule secretion, primary screen, cell-based, MLPCN, human platelets; human platelet-rich plasma, SFLLRN dense granule ATP release, luminescence; inhibition, %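 (compounds screened at 7.5 µM in platelet-rich plasma)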; 0.22% of 300,000 active;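 active = mean replicate score, as percent of positive control, at or above 50; inconclusive = mean below 50 but at least one replicate at or above 50; inactive = mean and every replicate below 50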
# dFosB act-2: activators of mouse delta FosB DNA binding, confirmation, biochemical, fluorescence polarization, TAMRA-CDK5 oligo, cherry-picked samples | activation, % at 24.9 µM | purified delta FosB; normalised: neutral wells 0, positive control 100 | 2,400 tested, under 10 active | AID 588690, 2011 | shares compounds with dFosB act-1;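 active = highest replicate activation at or above 34% and every replicate reaching that threshold; inconclusive = meets only one of the two criteria; inactive = meets neither criterion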;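 note: higher polarization means more probe DNA bound by delta FosB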
# * hit, by the source's call; ? = inconclusive; nt = no result given. Rows were chosen to be rich in hits. Some 4.9% of all compounds tested hit in one or more screens of this group.
SMILES,MPTP block,HSF1 activator,dFosB act-1,HSP90 inh,HSF1 inh,Platelet DG rel,dFosB act-2
COc1cccc2c1[C@@H]1CN(CCCCn3c(=O)[nH]c4c(sc5ncc(-c6ccccc6)nc54)c3=O)C[C@@H]1CO2,0,nt,40*,nt,nt,nt,0
Cc1c(C)n(Cc2ccc(F)cc2)c2ccc(C(=O)NCCCN3CCOCC3)cc12,0,-22,-1,1,-1,9,nt
CCN(CC)CCN(C(=O)c1ccc2c(c1)OCCO2)c1nc2cc(C)cc(C)c2s1,2,2,30*,0,-1,-15,4
COc1ccc(C(=O)Nc2nnc(SCC(=O)NCc3ccco3)s2)cc1OC,0,-2,26*,-1,-4,-1,2
CN(C)c1nc(NCc2ccccc2)nc(N/N=C/c2ccc(Cl)cc2Cl)n1,3,-4,17*,-7,-2,0,5
COc1ccc(/C=N/NC(=O)c2ccccc2NC(=O)c2ccco2)c(OC)c1,4,28,84*,7,3,26,2
C[C@@H]1CC2OC(=O)[C@@]3(C)C(=O)CC[C@@](C)(C23)[C@@]1(O)CCc1ccoc1 (some centres not stated),0,-10,0,0,-5,-2,nt
CC(=O)Nc1ccc(SCC(=O)c2c(N)n(Cc3ccccc3)c(=O)n(C)c2=O)cc1,0,-7,17*,0,-8,2,4
COc1ccccc1N1CCN(C(=O)c2c(C)noc2C)CC1,3,1,-2,0,-1,6,nt
CNC(=O)N/N=C(\N)c1ccccn1,0,nt,-4,-1,nt,nt,nt
CC(C)(C)C1CCc2c(sc(NC(=O)c3ccncc3)c2C(N)=O)C1 (configuration not stated),2,8,34*,0,13,-17,3
CCC(=O)c1cn(CC(=O)Nc2cccc(C)c2C)c2ccccc12,3,-4,25*,-2,-7,-4,7
COc1ccc(-c2ccc3c(c2)O[C@H](CN(C)C(=O)Nc2ccccc2F)[C@@H](C)CN([C@H](C)CO)S3(=O)=O)cc1,0,nt,nt,nt,nt,nt,nt
Cc1ccc(NC(=O)Nc2ccc3c(c2)C(=O)OC3)cc1Cl,44,-2,29*,0,6,5,3
COc1cc2ccccc2cc1C(=O)N(CCN(C)C)c1nc2ccc(Br)cc2s1,1,-6,44*,3,2,12,5
CCN(CC)c1ccc(/C=N/NC(=O)Nc2ccccc2)cc1,1,?,-10,-4,17,13,nt
Cc1cc(C)c(S(=O)(=O)N2CCCC(C(=O)NCc3ccncc3)C2)c(C)c1 (configuration not stated),0,-8,-8,-7,6,-2,nt
Cc1ccc(/C=N\NC(=O)c2ccc(Cn3cc(Br)c([N+](=O)[O-])n3)o2)o1,3,7,27*,-7,-1,9,-8
Cc1ccc(NC(=O)c2ncn(CC(=O)NCc3nc4ccccc4[nH]3)n2)cc1C,0,nt,47*,nt,nt,nt,-7
COc1ccc(Cl)cc1NC(=O)c1nnn(CC(=O)Nc2ccc(OC)c(OC)c2)c1N,-2,6,94*,-3,-4,-22,2
COc1ccc(/C=N/NC(=O)C(N)=O)c(OC)c1OC,0,7,-4,1,0,-7,nt
COc1ccccc1/C=C/c1nc2ccccc2c(=O)o1,0,27,-14,8,24,0,nt
CN(C)c1ccc2nc3ccc(=O)cc-3sc2c1,5,nt,nt,nt,nt,nt,nt
O=C(c1ccccc1)N1N=C(c2ccccc2)CC1c1ccccc1[N+](=O)[O-] (configuration not stated),1,18,-7,3,15,-6,nt
NC(=O)CN1CCN(CCN2C(=O)c3cccc4cccc(c34)C2=O)CC1,-2,9,24*,1,-2,11,-9
SMILES,MPTP block,HSF1 activator,dFosB act-1,HSP90 inh,HSF1 inh,Platelet DG rel,dFosB act-2
CN(C)CCCN(C(=O)c1ccc2c(c1)CCCC2)c1nc2cc3c(cc2s1)OCO3,-1,-9,26*,0,-15,-5,2
Cc1c(NC(=O)Cc2ccccc2)cccc1C(=O)NN1C(=O)c2ccccc2C1=O,-1,4,23*,1,-4,20,9
Cc1ccc(-c2nnn(CC(=O)NC3CCCc4ccccc43)n2)cc1 (configuration not stated),0,20,25*,1,-5,-2,-1
Cc1cccn2c(=O)c3cc(C(=O)NCCc4ccccc4)c(=N)n(CCCn4ccnc4)c3nc12,-1,10,22*,0,10,-2,1
COC(=O)C1=C(C(=O)OC)[C@@H]2N(Cc3ccccc3)c3ccccc3[C@@]23C[C@@H](C(=O)OC)N(C(C)=O)C3=N1,0,-6,3,nt,0,-1,nt
O=C(Nc1ccon1)Nc1cccc(Cl)c1Cl,1,5,-8,2,6,-2,nt
Nc1nnnn1/N=C\c1ccc(Cl)c([N+](=O)[O-])c1,0,?,-3,0,14,4,nt
O=C(c1cn(-c2ccccc2)nc1-c1ccc(F)cc1)N1CCOCC1,-1,-2,2,3,-4,0,nt
CCOC(=O)/C(C#N)=C/Nc1ccccc1OC(F)(F)F,1,-1,-6,4,1,30,nt
CC1CCN(C(=O)C(=O)Nc2sc3c(c2C(N)=O)CC(C)(C)OC3)CC1,-2,-9,-9,-5,6,3,nt
O=C(CSc1nc2ccccc2[nH]1)NCc1ccc2c(c1)OCO2,2,nt,-1,-2,nt,-1,nt
N#CCCn1cc(/C=N/NC(N)=S)c(-c2ccc(-c3ccccc3)cc2)n1,-2,0,27*,0,3,0,4
Cc1ccccc1NC(=O)Nc1nnc(Cc2ccc([N+](=O)[O-])cc2)s1,3,7,4,1,3,11,nt
Nc1nonc1-n1nnc(C(=O)N/N=C/c2cccc(F)c2)c1-c1ccc2c(c1)OCO2,-2,9,37*,0,3,5,3
Cc1ccc(C)c(NC(=O)Cn2nc(-c3ccccc3)nc2-c2ccccc2)c1,-1,-8,55*,-9,-2,3,-9

# High-throughput results (PubChem BioAssay)
